From PubChem BioAssay (NCATS)
Results filed as inconclusive are left out. Where a call stands in place of a potency, no number is given. More than one record can exist for a structure, and the calls need not agree. Active and inactive are the calls of the source. Unless noted, calls come from the whole dose curve; as a rule, active = well fitted curve in the direction sought with a large enough effect; inconclusive = small, poorly fitted or top-dose-only effect, or another doubt; inactive = no such curve, though single readings can be large; an effect the other way counts as inactive or inconclusive.

Legend:
[1] = qHTS Assay for Identification of Small Molecule Agonists for Hypoxia Response Element Signaling Pathway (AID 914; active = well fitted activation curve with a large enough effect in the signal ratio, with a control signal flat, not every such curve was filed as active; the % refers to the signal ratio); conditions: ME-180 (cervical carcinoma) HRE-bla reporter, beta-lactamase ratio, CoCl2, 17 h; stronger effect = higher value
Outline: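 HRE-bla ME-180 assay for agonist-like enhancement of an EC50 CoCl2 stimulus: 17 h at 37 degrees Celsius, CCF4 for 2.5 h, ratiometric 460/530 nm signal converted to %Activity and fitted to AC50.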

[2] = qHTS Assay for Identification of Small Molecule Agonists for Thrombopoietin (TPO) Signaling Pathway (AID 917); conditions: TPO signaling pathway reporter cells, agonist qHTS; series mostly up to 38.5 µM
Outline: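 Human TPO receptor–transfected Ba/F3 cells (murine, IL-3-dependent) in IL-3-deficient medium; compounds plus TPO at EC50, 26 pM final; 24 hrs, 37 C; GpIIb-luciferase luminescence after 10 min RT detection.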

[3] = target: Muscarinic acetylcholine receptor M1 (Rattus norvegicus) (UniProt P08482); assay: qHTS Assay for Antagonists of Acetylcholine Muscarinic M1 Receptor: Kinetic Measurement of Intracellular Calcium Response (AID 943); conditions: M1-expressing cells, kinetic intracellular calcium fluorescence; series mostly up to 35.3 µM; note: nearly all actives have a fitted effect of over 75% in size; note: potency is the fitted concentration of half-maximal effect
Muscarinic acetylcholine receptor M1 (Rattus norvegicus), sequence (P08482 whole entry, looked up): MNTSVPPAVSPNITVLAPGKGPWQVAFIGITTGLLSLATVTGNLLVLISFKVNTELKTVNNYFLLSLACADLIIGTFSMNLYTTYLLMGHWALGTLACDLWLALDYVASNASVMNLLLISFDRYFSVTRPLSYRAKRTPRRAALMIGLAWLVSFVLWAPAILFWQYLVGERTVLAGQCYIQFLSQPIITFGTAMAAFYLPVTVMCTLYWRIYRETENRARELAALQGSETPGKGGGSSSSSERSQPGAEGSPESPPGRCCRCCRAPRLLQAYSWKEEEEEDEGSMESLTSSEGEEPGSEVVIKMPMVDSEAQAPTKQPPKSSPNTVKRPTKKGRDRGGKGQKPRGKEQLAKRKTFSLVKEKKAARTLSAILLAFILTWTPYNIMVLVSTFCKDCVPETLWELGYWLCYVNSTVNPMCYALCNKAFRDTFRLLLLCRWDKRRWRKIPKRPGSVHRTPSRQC
Outline: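 Antagonism is measured as inhibition of the carbachol-evoked calcium rise in CHO cells transfected with rat M1. Cells are dye-loaded, exposed to compound for 10 min, then stimulated with 100 nM carbachol (EC80).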

[4] = target: Muscarinic acetylcholine receptor M1 (Rattus norvegicus) (UniProt P08482); assay: qHTS Assay for Antagonists of Acetylcholine Muscarinic M1 Receptor: Measurement of IP-One Response (AID 944); conditions: CHO-M1 cells, IP-One HTRF, antagonist mode; series mostly up to 46.1 µM; note: nearly all actives have a fitted effect of over 75% in size; note: potency is the fitted concentration of half-maximal effect
Outline: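 Antagonist mode with rat M1 receptor transfected into CHO cells. Compound is added first for 10 min, carbachol at its EC80 follows for 30 min, and lysis reagents then allow TR-FRET detection of accumulated IP1.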

[5] = target: Pyruvate kinase (Leishmania mexicana) (UniProt Q27686); assay: qHTS Validation Assay for Inhibitors of Leishmania Mexicana Pyruvate Kinase (AID 945); conditions: purified L. mexicana pyruvate kinase, enzyme activity, E451W mutant enzyme; series mostly up to 57.5 µM
Pyruvate kinase (Leishmania mexicana), sequence (Q27686 2-499 E452W): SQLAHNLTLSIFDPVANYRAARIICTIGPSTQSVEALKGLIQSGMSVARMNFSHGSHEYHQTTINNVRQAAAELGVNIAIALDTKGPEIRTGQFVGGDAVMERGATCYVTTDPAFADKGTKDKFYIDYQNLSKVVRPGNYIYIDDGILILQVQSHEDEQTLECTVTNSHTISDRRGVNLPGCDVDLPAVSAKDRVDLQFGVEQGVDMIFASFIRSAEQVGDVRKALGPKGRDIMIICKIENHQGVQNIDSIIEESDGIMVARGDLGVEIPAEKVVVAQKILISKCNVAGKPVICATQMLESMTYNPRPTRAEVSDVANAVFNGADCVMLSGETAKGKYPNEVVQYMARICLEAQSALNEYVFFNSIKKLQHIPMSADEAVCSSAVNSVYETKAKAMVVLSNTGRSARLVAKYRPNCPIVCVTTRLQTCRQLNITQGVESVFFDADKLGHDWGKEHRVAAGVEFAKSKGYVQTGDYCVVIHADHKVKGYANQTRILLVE
Outline: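 Eight-point qHTS titrations; enzyme 0.2 nM LmPYK (E451W mutant); substrates 0.5 mM PEP, 0.1 mM ADP; 7 mM MgCl2; 1 h room temperature; PKLight luminescence normalized to neutral control.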

[6] = Confirmation and Secondary Assay for Modulators of Hemoglobin Beta Chain Splicing at IVS2 654 locus (AID 910); conditions: HeLa EGFP-654 splicing reporter, GFP fluorescence, 48 h; series mostly up to 46.1 µM;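 note: HeLa cells stably carrying EGFP split by mutant beta-globin IVS2-654 intron; per-well total GFP intensity by laser scanning cytometry after 2-day treatment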
Outline: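 Readout: per-well total peak green fluorescence (488 nm ex, 500–520 nm em) from objects 5–250 µm, reflecting correct splicing of an EGFP-654 reporter. Compounds were applied for 2 days at 37 °C to overnight-plated HeLa EGFP-654 cells; controls were DMSO and 500 nM IVS2-654 PNA.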

[7] = Confirmation and Secondary Assay for Modulators of Hemoglobin Beta Chain Splicing at IVS2 705 locus (AID 930); conditions: HeLa EGFP-705 splicing reporter, GFP fluorescence, 48 h; series mostly up to 46.1 µM;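 note: HeLa cells stably expressing the EGFP-705 splicing reporter; GFP fluorescence per well restored by corrected splicing of the IVS2-705 intron in EGFP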
Outline: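 HeLa IVS2-705 EGFP reporter cells, 500/well, compound 2 d at 37C; correct splicing yields fluorescent EGFP. Control: 500 nM antisense PNA. Read-out: total peak GFP intensity.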

[8] = MultiTox-Fluor Cytotoxicity Assay - LYMP1-001 - Dead Cells (AID 946); conditions: LYMP1-001 lymphoblastoid cells, dead-cell protease fluorescence; series mostly up to 92.2 µM;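 note: cells exposed to compound for 16 h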
Outline: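 Seed 2500 LYMP1-001 cells/well, incubate 5 hr at 37 C; add compound, 16 hr at 37 C; add MultiTox-Fluor reagent, 60 min RT; read dead-cell fluorescence Ex/Em=485/520. Normalize to DMSO and 15 uM tetraoctylammonium bromide.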

[9] = MultiTox-Fluor Cytotoxicity Assay - LYMP1-001 - Live Cells (AID 947); conditions: LYMP1-001 lymphoblastoid cells, live-cell protease fluorescence viability; series mostly up to 92.2 µM; note: potency is the fitted concentration of half-maximal effect
[10] = qHTS Assay for Identification of Small Molecule Antagonists for Thrombopoietin (TPO) Signaling Pathway (AID 918); conditions: TPO-dependent cell signaling reporter, antagonist mode; note: potency is the fitted concentration of half-maximal effect; nearly all actives have a fitted effect of over 60% in size
Protocol: NIH Molecular Libraries Screening Centers Network [MLSCN]
NIH Chemical Genomics Center [NCGC]
The thrombopoietin (TPO) signaling pathway was assayed in murine Ba/F3 cells stably transfected with the human TPO receptor and a luciferase reporter gene controlled by the Glycoprotein IIb promoter (provided by Axxam). BaF3 cells are an IL-3-dependent pro B cell line that upon TPO stimulation, undergo cell division and induce the megakaryocyte marker, Glycoprotein IIb. The assay was screened at the EC50 of TPO (26 pM) to identify inhibitors of the pathway.
NCGC Assay Protocol Summary:
Cells were maintained at 37 C and 5% CO2in RPMI with 10% fetal bovine serum, 0.5 ng/mL murine IL-3, 100U/ml penicillin and 100 ug/ml streptomycin. Prior to plating, cells were incubated overnight in medium without IL-3. Cells were plated at 250 cells/5uL/well into white solid 1536-well plates, 23 nL of compounds were delivered by a pin tool, and 1 uL of TPO (26 pM final concentration in IL-3 deficient medium) was added. Following 24 hrs of incubation at 37 C and 5% CO2, 4 uL of Steadylite detector mix (PerkinElmer) was added, the plates incubated at room temperature for 10 min and luminescence was measured for 10 s and 2X binning by a ViewLux detector (Perkin Elmer).

With `N#CCCN` the activation [1] was 19.4% (inactive), the Potency [2] was “inactive” and the Potency [3] was “inactive”. For the same molecule, the Potency [4] was “inactive” and the Potency [5] was “inactive”.
In the case of `C=CCC1(C(C)CCC)C(=O)N=C(S)NC1=O` (configuration not stated), the outcome [6] is reported as “inactive” and the outcome [7] is reported as “inactive”.
For `CCCN(CCC)[C@H]1CCc2c(F)ccc(O)c2C1`, the Potency [2] was “inactive”, the Potency [3] was 6.31 µM (active) and the Potency [4] was 8.91 µM (active). The Potency [5] was “inactive”.
For `NC(Cc1ccc(N(CCCl)CCCl)cc1)C(=O)O` (configuration not stated), the outcome [6] was “inactive” and the outcome [7] was “inactive”.
For `Cc1sc2ccccc2c1CC1=NCCN1`, the Potency [2] was “inactive”, the Potency [3] was “inactive” and the Potency [4] was “inactive”. For the same molecule, the Potency [5] was “inactive”.
In the case of `COc1ccc(OC)c(C(O)C(C)N)c1` (configuration not stated), the outcome [6] is reported as “inactive” and the outcome [7] is reported as “inactive”.
In the case of `CCCN(CCC)[C@@H]1CCc2cccc(O)c2C1`, the Potency [2] is reported as “inactive”, the Potency [3] is reported as 3.98 µM (active) and inactive and the Potency [4] is reported as 7.08 µM (active) and inactive. For the same molecule, the Potency [5] was “inactive”.
For `Clc1ccc(Cl)cc1`, the outcome [6] was “inactive” and the outcome [7] was “inactive”.
With `OC1CCCCC1N1CCC(c2ccccc2)CC1` (configuration not stated) the outcome [6] was “inactive” and the outcome [7] was “inactive”.
For `O=[N+]([O-])c1ccc2nc(N3CCNCC3)ccc2c1`, the activation [1] was -10.4% (inactive), the Potency [4] was “inactive” and the Potency [5] was “inactive”.
For `O=[N+]([O-])c1cc(O)c(O)c([N+](=O)[O-])c1`, the outcome [6] was “inactive”, the Potency [2] was “inactive” and the outcome [7] was “inactive”. The Potency [3] was “inactive”, the Potency [4] was “inactive” and the Potency [5] was “inactive”.
With `[N-]=[N+]=CC(=O)OCC(N)C(=O)O` (configuration not stated) the outcome [6] was “inactive” and the outcome [7] was “inactive”.
With `NC(=O)c1cc(N2CC2)c([N+](=O)[O-])cc1[N+](=O)[O-]` the Potency [2] was “inactive”, the Potency [3] was “inactive” and the Potency [4] was “inactive”. The Potency [5] was “inactive”.
For `Nc1ccc(CCN2CCN(c3cccc(C(F)(F)F)c3)CC2)cc1`, the activation [1] was -27.7% (inactive), the Potency [3] was 11.2 µM (active) and the Potency [5] was “inactive”.
In the case of `COc1ccc2c(c1OC)C(=O)OC2C1c2cc3c(cc2CCN1C)OCO3` (configuration not stated), the outcome [6] is reported as “inactive”, the outcome [7] is reported as “inactive” and the Potency [8] is reported as “inactive”. For the same molecule, the Potency [9] was “inactive”.
For `CC(N)Cc1ccc(O)cc1` (configuration not stated), the outcome [6] was “inactive” and the outcome [7] was “inactive”.
For `O=C1CCO1`, the outcome [6] was “inactive”, the outcome [7] was “inactive” and the Potency [8] was “inactive”. The Potency [9] was “inactive”.
With `C[CH2][Hg][S]c1ccccc1C(=O)O` the outcome [6] was “inactive” and the outcome [7] was “inactive”.
With `C[N+](C)(C)CC#CCN1CCCC1=O` the Potency [2] was “inactive”, the Potency [3] was “inactive” and the Potency [4] was “inactive”. For the same molecule, the Potency [5] was “inactive”.
In the case of `[Cl-].[Cl-].[Hg+2]`, the outcome [6] is reported as “inactive”, the outcome [7] is reported as “inactive” and the Potency [9] is reported as 31.6 µM (active).
For `CP(=O)(O)C1=CCNCC1`, the Potency [2] was “inactive”, the Potency [3] was “inactive” and the Potency [4] was “inactive”. The Potency [5] was “inactive”.
With `CNC(=O)OCC[N+](C)(C)C` the Potency [2] was “inactive”, the Potency [3] was “inactive” and the Potency [4] was “inactive”. For the same molecule, the Potency [5] was “inactive”.
With `C[N+](C)(C)CCOC(=O)CBr` the activation [1] was 16.2% (inactive), the Potency [2] was “inactive” and the Potency [4] was “inactive”. The Potency [5] was “inactive”.
With `C[C@@H]1[C@@H]2Cc3ccc(O)cc3[C@@]1(C)CCN2CC1CC1` the Potency [2] was “inactive”, the Potency [3] was 14.1 µM (active) and the Potency [4] was 15.8 µM (active). The Potency [5] was “inactive”.
With `COc1ccc2[nH]cc(CCN)c2c1` the outcome [6] was “inactive”, the Potency [2] was “inactive” and the outcome [7] was “inactive”. For the same molecule, the Potency [3] was “inactive”, the Potency [4] was “inactive” and the Potency [5] was “inactive”.
In the case of `CCCN(CCC)C1Cc2cc(OC)c(OC)cc2C1`, the Potency [2] is reported as “inactive”, the Potency [3] is reported as 1.26 µM (active) and the Potency [4] is reported as 2.51 µM (active). The Potency [5] was “inactive”.
With `Clc1cc(I)cc(Cl)c1NC1=NCCN1` the Potency [2] was “inactive”, the Potency [3] was 15.8 µM (active) and the Potency [4] was “inactive”. The Potency [5] was “inactive”.
For `NCCCP(=O)(O)O`, the activation [1] was -8.81% (inactive), the Potency [2] was “inactive” and the Potency [3] was “inactive”. For the same molecule, the Potency [5] was “inactive”.
For `CCCC(C)C1(CC)C(=O)NC(=O)NC1=O` (configuration not stated), the outcome [6] was “inactive” and the outcome [7] was “inactive”.
In the case of `ClC1C(Cl)C(Cl)C(Cl)C(Cl)C1Cl` (configuration not stated), the outcome [6] is reported as “inactive” and the outcome [7] is reported as “inactive”.
For `O=P(O)(O)C(Cl)(Cl)P(=O)(O)O`, the Potency [2] was “inactive”, the Potency [3] was “inactive” and the Potency [4] was “inactive”. For the same molecule, the Potency [5] was “inactive”.
In the case of `COc1ccc2[nH]c3c(c2c1)CCNC3`, the Potency [2] is reported as “inactive”, the Potency [3] is reported as “inactive” and the Potency [4] is reported as “inactive”. The Potency [5] was “inactive”.
For `CN1C2CCC1CC(OC(c1ccccc1)c1ccccc1N)C2` (configuration not stated), the outcome [6] was “inactive” and the outcome [7] was “inactive”.
In the case of `c1ccc2c(N3CCNCC3)cccc2c1`, the Potency [2] is reported as “inactive” and the Potency [5] is reported as “inactive”.
With `N[C@@H](Cn1oc(=O)[nH]c1=O)C(=O)O` the Potency [2] was “inactive”, the Potency [4] was “inactive” and the Potency [5] was “inactive”.
In the case of `CC(=O)NBr`, the Potency [2] is reported as “inactive”, the Potency [4] is reported as “inactive” and the Potency [5] is reported as “inactive”.
With `CN1CCc2cc(O)cc3c2[C@H]1Cc1ccc(O)c(O)c1-3` the Potency [10] was 10 µM (active) and the Potency [5] was “inactive”.
For `CCCN(CCC)CCc1ccc(O)c(O)c1`, the Potency [2] was “inactive”, the Potency [4] was “inactive” and the Potency [5] was “inactive”.
For `NNC(=O)c1ccc(O)cc1`, the Potency [2] was “inactive”, the Potency [3] was “inactive” and the Potency [5] was “inactive”.
For `CCCn1c(=O)c2[nH]c(C3CCCC3)nc2n(CCCOC(=O)c2ccc(S(=O)(=O)F)cc2)c1=O`, the Potency [2] was “inactive”, the Potency [3] was 5.01 µM (active) and the Potency [5] was “inactive”.
For `Cc1c2ccncc2c(C)c2c1[nH]c1ccccc12`, the Potency [10] was 10 µM (active), the Potency [3] was “inactive” and the Potency [4] was 25.1 µM (active). The Potency [5] was “inactive”.
In the case of `CCN(CCCl)Cc1ccccc1Br`, the Potency [2] is reported as “inactive” and the Potency [5] is reported as “inactive”.
For `CN1CCc2cccc(Cl)c2CC1`, the Potency [2] was “inactive” and the Potency [5] was “inactive”.
For `NC(=O)CI`, the Potency [10] was 3.16 µM (active), the Potency [3] was “inactive” and the Potency [5] was “inactive”.
